Laboratory results reported in PubChem BioAssay (NCI).
The panel holds about 79,000 compounds, 15% with a hit somewhere; the sample as a whole holds those more often. Unmarked numbers belong to inactive results. Activity calls are given as the source filed them. No stated cut-off is given here; in the data, active means growth inhibition above about 70%; inactive means the rest.

Assays:
[1] = NCI Yeast Anticancer Drug Screen. Data for the rad50 strain (AID 155);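 further: 0% = growth of vehicle-only cultures of the same strain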; conditions: S. cerevisiae rad50 strain growth inhibition; at 50.0 µM; stronger effect = higher value
Summary of the method: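 Genetically altered yeast (DNA repair pathway); compound treatment; growth inhibition vs vehicle ctrl.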

[2] = NCI Yeast Anticancer Drug Screen. Data for the mec2-1 strain (AID 157); conditions: S. cerevisiae mec2-1 strain, at 50.0 µM, stronger effect = higher value
Summary of the method: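 mec2-1 yeast strain, carrying an alteration in DNA damage repair or cell cycle control, was exposed to compounds; growth inhibition was measured relative to vehicle-treated controls.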

[3] = NCI Yeast Anticancer Drug Screen. Data for the sgs1 mgt1 strain (AID 161);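 further: 0% = growth of cultures given vehicle only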; conditions: S. cerevisiae sgs1 mgt1 strain, at 50.0 µM, stronger effect = higher value
Summary of the method: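 Compounds are added to genetically altered yeast, and growth is compared with cultures given vehicle alone to give percent inhibition.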

[4] = NCI Yeast Anticancer Drug Screen. Data for the cln2 rad14 strain (AID 165);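 further: 0% = growth equal to vehicle treated cultures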; conditions: S. cerevisiae cln2 rad14 strain, at 50.0 µM, stronger effect = higher value
Summary of the method: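 Yeast carrying cln2 and rad14 alterations (cell cycle control and DNA damage repair) were exposed to compounds. Growth inhibition was measured against vehicle-treated controls.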

[5] = NCI Yeast Anticancer Drug Screen. Data for the bub3 strain (AID 167); conditions: S. cerevisiae bub3 mutant strain, at 50.0 µM, stronger effect = higher value
Summary of the method: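 Yeast carrying a defined mutation is treated with each compound, and growth is compared with that of vehicle-exposed cells to give inhibition.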

[6] = NCI Yeast Anticancer Drug Screen. Data for the mlh1 rad18 strain (AID 175); conditions: S. cerevisiae mlh1 rad18 strain growth inhibition; at 50.0 µM; stronger effect = higher value
Summary of the method: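 Growth inhibition of the yeast strain was measured after compound exposure and expressed relative to vehicle-treated controls. The strain carries defined defects in DNA damage repair.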

O=C(NCC(O)CO)c1c([N+](=O)[O-])ccc(N(CCCl)CCCl)c1[N+](=O)[O-] (stereo not drawn)
growth inhibition [1]: -11.2%
growth inhibition [2]: -9.85%
growth inhibition [3]: -0.45%
growth inhibition [4]: 1.45%
growth inhibition [5]: -19.1%
growth inhibition [6]: 21%

O=c1ccc(=O)[nH][nH]1.[Zn+2]
growth inhibition [1]: -18.2%
growth inhibition [2]: 5.1%
growth inhibition [3]: -4.8%
growth inhibition [4]: -7.2%
growth inhibition [5]: -4%
growth inhibition [6]: -22.1%

O=C1OCC2(CO)SC(c3ccccc3)NC12 (stereo not drawn)
growth inhibition [1]: -11.1%
growth inhibition [2]: -0.3%
growth inhibition [3]: -17.1%
growth inhibition [4]: -20.6%
growth inhibition [5]: -4.6%
growth inhibition [6]: -7.45%

CC(C)COC(=O)Cc1ccccc1
growth inhibition [1]: 23.2%
growth inhibition [2]: 12.6%
growth inhibition [3]: 13.7%
growth inhibition [4]: -30.1%
growth inhibition [5]: -0.55%
growth inhibition [6]: 25.4%

CC(C)CCON=O
growth inhibition [1]: -11.3%
growth inhibition [2]: -9.4%
growth inhibition [3]: -28.2%
growth inhibition [4]: -9.05%
growth inhibition [5]: -13.1%
growth inhibition [6]: -35.6%

C=CCC1(C(=C)C)C(=O)NC(=O)NC1=O
growth inhibition [1]: 6.05%
growth inhibition [2]: 6.05%
growth inhibition [3]: 1.4%
growth inhibition [4]: 2.75%
growth inhibition [5]: -13.8%
growth inhibition [6]: -11.3%

N/C(N=P(c1ccccc1)(c1ccccc1)c1ccccc1)=N\[N+](=O)[O-]
growth inhibition [1]: 11.7%
growth inhibition [2]: 15.8%
growth inhibition [3]: 8.35%
growth inhibition [4]: 4.65%
growth inhibition [5]: 12.2%
growth inhibition [6]: -16.1%

CC1(C)O[C@]2(C)CC[C@@H]1[C@@H](O)[C@@H]2N1CCCC1
growth inhibition [1]: 1.75%
growth inhibition [2]: -8.6%
growth inhibition [3]: -6.75%
growth inhibition [4]: -33.4%
growth inhibition [5]: -6.75%
growth inhibition [6]: 0.15%

CN(C1CCCC1)C1CCCC1
growth inhibition [1]: -27.1%
growth inhibition [2]: -25.9%
growth inhibition [3]: -24.1%
growth inhibition [4]: 5.3%
growth inhibition [5]: 2.25%
growth inhibition [6]: -7.7%

ClCCN(CCCN(CCCl)c1ccccc1)c1ccccc1
growth inhibition [1]: 11.8%
growth inhibition [2]: 12.7%
growth inhibition [3]: 32.5%
growth inhibition [4]: -8.25%
growth inhibition [5]: -5.1%
growth inhibition [6]: -27.9%

O=P(O)(O)SP(=O)(O)O.[Zn+2]
growth inhibition [1]: -20.9%
growth inhibition [2]: 9.55%
growth inhibition [3]: -15.8%
growth inhibition [4]: -8.7%
growth inhibition [5]: -12.6%
growth inhibition [6]: -1.35%

CC(=O)OC1CCC2(C)C(CC(=O)C3C2CCC2(C)C(OC(C)=O)CCC32)C1 (stereo not drawn)
growth inhibition [1]: 7.35%
growth inhibition [2]: 7.35%
growth inhibition [3]: 1.5%
growth inhibition [4]: 15.8%
growth inhibition [5]: -4.2%
growth inhibition [6]: 2.15%

CC(=O)OCC1OC(S[As](C)C)C(OC(C)=O)C(OC(C)=O)C1OC(C)=O (stereo not drawn)
growth inhibition [1]: -2.85%
growth inhibition [2]: 13.8%
growth inhibition [3]: -8.3%
growth inhibition [4]: 10.9%
growth inhibition [5]: 6.4%
growth inhibition [6]: 36.8%

O=c1[nH]cc(Cn2cccc3c(=O)ncnc2-3)c(=O)[nH]1
growth inhibition [1]: 14.9%
growth inhibition [2]: 5.05%
growth inhibition [3]: -4.45%
growth inhibition [4]: -43.5%
growth inhibition [5]: -16.7%
growth inhibition [6]: -5.7%

Cc1c[nH]c2c1C13CC1CN(C(=O)c1cc4cc(NC(=O)c5cc6ccccc6o5)ccc4[nH]1)C3=CC2=O (stereo not drawn)
growth inhibition [1]: 84.9% (active)
growth inhibition [2]: 91.4% (active)
growth inhibition [3]: 90.3% (active)
growth inhibition [4]: 88.2% (active)
growth inhibition [5]: 90.2% (active)
growth inhibition [6]: 89% (active)

CC[N+](CC)(CC)CC.N#CC(C#N)=C([SH2+])[SH2+].N#CC(C#N)=C([SH2+])[SH2+].[Co+2]
growth inhibition [1]: 95.3% (active)
growth inhibition [2]: 95.8% (active)
growth inhibition [3]: 56%
growth inhibition [4]: 94.5% (active)
growth inhibition [5]: 98.9% (active)
growth inhibition [6]: 98.7% (active)

CC(=O)[C-](Br)C(C)=O.CC(=O)[C-](Br)C(C)=O.CC(=O)[C-](Br)C(C)=O.[Ru+3]
growth inhibition [1]: 1.05%
growth inhibition [2]: 1%
growth inhibition [3]: -15.9%
growth inhibition [4]: -15.1%
growth inhibition [5]: 17.8%
growth inhibition [6]: 14.5%

CCCCS(=O)CCC(N)P(=O)(O)O (stereo not drawn)
growth inhibition [1]: -50.6%
growth inhibition [2]: -54%
growth inhibition [3]: -52.8%
growth inhibition [4]: -9.9%
growth inhibition [5]: 1%
growth inhibition [6]: -38.2%

O=C1CC(=O)NC(=S)N1
growth inhibition [1]: 2.15%
growth inhibition [2]: 21.1%
growth inhibition [3]: -13.5%
growth inhibition [4]: -21.4%
growth inhibition [5]: 4.85%
growth inhibition [6]: -5.75%

Cc1ccc(-n2c(=O)[nH]c3ccccc3c2=O)cc1[N+](=O)[O-]
growth inhibition [1]: 12.9%
growth inhibition [2]: 12.3%
growth inhibition [3]: 33%
growth inhibition [4]: 23.2%
growth inhibition [5]: 35.4%
growth inhibition [6]: 26.6%

COc1ccc2c(c1OC(C)=O)C1=CC(=O)CCC13CCNC3C2 (stereo not drawn)
growth inhibition [1]: 15.8%
growth inhibition [2]: 6.7%
growth inhibition [3]: -13.9%
growth inhibition [4]: 27.2%
growth inhibition [5]: -28.4%
growth inhibition [6]: -24.3%

CCC1c2cc(O)c(OC)cc2CCN1C (stereo not drawn)
growth inhibition [1]: -7.7%
growth inhibition [2]: -0.9%
growth inhibition [3]: 2.45%
growth inhibition [4]: -14.9%
growth inhibition [5]: -7.75%
growth inhibition [6]: -8%

C#[C][Sn]([CH2]CCC)([CH2]CCC)[CH2]CCC
growth inhibition [1]: 99% (active)
growth inhibition [2]: 99.5% (active)
growth inhibition [3]: 99.2% (active)
growth inhibition [4]: 99.1% (active)
growth inhibition [5]: 99.3% (active)
growth inhibition [6]: 99.2% (active)

O=c1[nH]c2ccc([As](O)O)cc2[nH]1
growth inhibition [1]: -14.8%
growth inhibition [2]: -14.9%
growth inhibition [3]: -4.9%
growth inhibition [4]: -17.8%
growth inhibition [5]: -8.25%
growth inhibition [6]: 0.75%

C#CC(C)N1CCC2(CC1)C(=O)NCN2c1ccccc1 (stereo not drawn)
growth inhibition [1]: -19.3%
growth inhibition [2]: -6.1%
growth inhibition [3]: -15.7%
growth inhibition [4]: -2.85%
growth inhibition [5]: -4.05%
growth inhibition [6]: 0.65%

COc1ccc2c(c1OC)C(=O)O[C@@H]2[C@H]1c2cc3c(cc2CCN1C)OCO3
growth inhibition [1]: -8.75%
growth inhibition [2]: -4.8%
growth inhibition [3]: 0.95%
growth inhibition [4]: 6.75%
growth inhibition [5]: 4.8%
growth inhibition [6]: -43.5%

O=S(=O)(F)c1cc(Cl)c(O)c(S(=O)(=O)F)c1
growth inhibition [1]: 10.1%
growth inhibition [2]: 6.25%
growth inhibition [3]: 5.8%
growth inhibition [4]: 3.65%
growth inhibition [5]: -2.75%
growth inhibition [6]: 10.1%

CCC1(C(C)C=C(C)C)C(=O)NC(=O)NC1=O (stereo not drawn)
growth inhibition [1]: -28.6%
growth inhibition [2]: -12.4%
growth inhibition [3]: -4.75%
growth inhibition [4]: 1.45%
growth inhibition [5]: 10.3%
growth inhibition [6]: -10.2%

N#CC(C#N)C1CN2CCC1CC2 (stereo not drawn)
growth inhibition [1]: 1.95%
growth inhibition [2]: 13.3%
growth inhibition [3]: 15.6%
growth inhibition [4]: 24.5%
growth inhibition [5]: 4.9%
growth inhibition [6]: -26.6%

CN1C(c2cccnc2)=NCC12CCCC2
growth inhibition [1]: -2.95%
growth inhibition [2]: -10.1%
growth inhibition [3]: 6.45%
growth inhibition [4]: -17.2%
growth inhibition [5]: -10.2%
growth inhibition [6]: -9.45%

CC(C)CN(CC(C)C)[N+](=O)[O-]
growth inhibition [1]: -6.25%
growth inhibition [2]: 1.45%
growth inhibition [3]: -17.8%
growth inhibition [4]: 4.05%
growth inhibition [5]: 6.05%
growth inhibition [6]: -12.7%

O=C1NC(=O)C(CCO)(c2ccccc2)C(=O)N1
growth inhibition [1]: -21.6%
growth inhibition [2]: -13%
growth inhibition [3]: -4.4%
growth inhibition [4]: -6.25%
growth inhibition [5]: -11.7%
growth inhibition [6]: -4.15%

Cc1ccc(O)cc1Cl
growth inhibition [1]: -17.8%
growth inhibition [2]: -39%
growth inhibition [3]: -20.6%
growth inhibition [4]: -7.65%
growth inhibition [5]: -31.9%
growth inhibition [6]: 1.75%

Cc1cc(O)c2c(c1)OC(C)(C)C1=C2CC(C)CC1 (stereo not drawn)
growth inhibition [1]: -6.4%
growth inhibition [2]: 10.8%
growth inhibition [3]: -1.05%
growth inhibition [4]: -52.8%
growth inhibition [5]: -16.1%
growth inhibition [6]: -21.9%

CCC[As](=O)(O)Cc1ccccc1C
growth inhibition [1]: 4.3%
growth inhibition [2]: -5.4%
growth inhibition [3]: 7.8%
growth inhibition [4]: -1.3%
growth inhibition [5]: 18%
growth inhibition [6]: 22.1%

CCCCP(=O)(CCCC)CCCC.CCCCP(=O)(CCCC)CCCC.CCCCP(=O)(CCCC)CCCC.CCCCP(=O)(CCCC)CCCC.[Mn+2].[O-][Cl+3]([O-])([O-])O
growth inhibition [1]: 13.3%
growth inhibition [2]: -57.7%
growth inhibition [3]: -24.6%
growth inhibition [4]: -17.5%
growth inhibition [5]: -21.9%
growth inhibition [6]: -17.9%

CC(=O)C1=C(O)C2C3c4c[nH]c5cccc(c45)CC3C(C)(C)N2C1=O (stereo not drawn)
growth inhibition [1]: 22.6%
growth inhibition [2]: -11%
growth inhibition [3]: 23.9%
growth inhibition [4]: -12.8%
growth inhibition [5]: 15%
growth inhibition [6]: 21.8%

CC(=O)Cc1c[nH]c2ccccc12
growth inhibition [1]: -25.2%
growth inhibition [2]: -41.3%
growth inhibition [3]: -9.35%
growth inhibition [4]: -1.5%
growth inhibition [5]: -28.2%
growth inhibition [6]: -25.2%
